Several values for one entry are separate records, joined by “and”; a condition that tells them apart may be missing. Equal entries are not always repeated. Results filed as inconclusive are left out. More than one record can exist for a structure, and the calls need not agree. Activity calls are given as the source filed them. Unless noted, calls come from the whole dose curve; as a rule, active = well fitted curve in the direction sought with a large enough effect; inconclusive = small, poorly fitted or top-dose-only effect, or another doubt; inactive = no such curve, though single readings can be large; an effect the other way counts as inactive or inconclusive.
How the values were obtained:
[1] = qHTS Assay for Identification of Small Molecule Antagonists for NFkB Signaling Pathway (AID 895; active = well fitted inhibition curve with a large enough effect in the signal ratio, with a control signal flat, not every such curve was filed as active; the % refers to the signal ratio; note: potency is the fitted concentration of half-maximal effect)
In short: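 ME-180 NFkB-bla cells (beta-lactamase under NFkB response element), plated overnight, treated with compound then 10 pM TNF alpha (about EC50) for 5 hrs at 37 C. LiveBLAzer FRET read at 460/530 nm emission, 405 nm excitation.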

[2] = target: Cytochrome P450 2C19 (Homo sapiens) (UniProt P33261); assay: qHTS Assay for Inhibitors and Substrates of Cytochrome P450 2C19 (AID 899); note: nearly all actives have a fitted effect of over 60% in size; note: potency is the fitted concentration of half-maximal effect
Cytochrome P450 2C19 (Homo sapiens), sequence (P33261 whole entry, looked up): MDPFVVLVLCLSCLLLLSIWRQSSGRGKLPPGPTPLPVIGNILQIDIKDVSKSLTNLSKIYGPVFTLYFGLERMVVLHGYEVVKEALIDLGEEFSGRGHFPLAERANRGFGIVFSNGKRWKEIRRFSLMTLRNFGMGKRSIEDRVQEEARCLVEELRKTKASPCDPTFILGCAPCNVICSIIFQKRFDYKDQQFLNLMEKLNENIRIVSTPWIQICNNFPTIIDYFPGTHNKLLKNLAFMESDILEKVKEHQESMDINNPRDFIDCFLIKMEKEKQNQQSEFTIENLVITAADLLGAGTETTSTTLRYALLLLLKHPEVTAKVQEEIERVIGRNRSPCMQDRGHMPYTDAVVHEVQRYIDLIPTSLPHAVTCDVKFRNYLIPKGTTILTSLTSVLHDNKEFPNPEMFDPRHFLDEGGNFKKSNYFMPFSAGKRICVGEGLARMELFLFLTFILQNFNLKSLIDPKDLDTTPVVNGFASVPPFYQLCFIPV
In short: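 Signal comes from luciferase acting on luciferin released by CYP2C19-mediated hydroxylation of Luciferin-H EGE, 10uM (KM). Assay mix: 5nM enzyme, 50mM KPO4; 60 min at 37C with NADPH regeneration. Data normalized against 57uM ketoconazole.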

[3] = target: Muscarinic acetylcholine receptor M1 (Rattus norvegicus) (UniProt P08482); assay: qHTS Assay for Antagonists of Acetylcholine Muscarinic M1 Receptor: Measurement of IP-One Response (AID 944); note: nearly all actives have a fitted effect of over 75% in size
Muscarinic acetylcholine receptor M1 (Rattus norvegicus), sequence (P08482 whole entry, looked up): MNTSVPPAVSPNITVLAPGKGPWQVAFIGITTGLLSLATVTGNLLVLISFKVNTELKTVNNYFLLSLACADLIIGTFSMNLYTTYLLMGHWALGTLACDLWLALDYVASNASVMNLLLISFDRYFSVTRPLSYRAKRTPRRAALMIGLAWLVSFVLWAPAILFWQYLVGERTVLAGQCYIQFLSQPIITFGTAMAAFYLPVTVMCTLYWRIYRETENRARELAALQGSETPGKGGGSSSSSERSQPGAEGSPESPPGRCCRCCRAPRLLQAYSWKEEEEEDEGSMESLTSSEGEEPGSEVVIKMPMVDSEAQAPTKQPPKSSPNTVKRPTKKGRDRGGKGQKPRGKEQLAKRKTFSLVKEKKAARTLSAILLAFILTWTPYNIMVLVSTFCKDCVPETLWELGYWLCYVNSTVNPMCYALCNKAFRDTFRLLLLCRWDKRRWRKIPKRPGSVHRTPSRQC
In short: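 Read-out: HTRF competition between d2-IP1 and Eu-cryptate anti-IP1 antibody, emission 620 and 665 nm. Stimulus was carbachol, EC80 (200 nM), for 30 min in M1-CHO cells (rat receptor), after 10 min compound pre-treatment.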

[4] = qHTS Assay for Identification of Small Molecule Agonists for Thrombopoietin (TPO) Signaling Pathway (AID 917); note: % is set by controls: 0 for no effect and ±100 for the full control effect
In short: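 Quantitative HTS for pathway activators: compounds were pin-transferred onto IL-3-starved Ba/F3 cells expressing human TPO receptor, TPO was added at its EC50 (26 pM final), and after 24 hrs at 37 C reporter luciferase was measured.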

[5] = Confirmation and Secondary Assay for Modulators of Hemoglobin Beta Chain Splicing at IVS2 654 locus (AID 910);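 note: HeLa cells stably carrying EGFP split by mutant beta-globin IVS2-654 intron; % of control where 0% means no effect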
In short: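 HeLa cells stably expressing EGFP interrupted by β-globin IVS2-654 intron, seeded overnight in Opti-MEM/2% FCS, then treated 2 days at 37 °C. Restored splicing read as total peak GFP intensity per well by laser scanning cytometry (488 nm excitation, 500–520 nm emission); 500 nM antisense PNA as control.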

[6] = Confirmation and Secondary Assay for Modulators of Hemoglobin Beta Chain Splicing at IVS2 705 locus (AID 930);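 note: HeLa cells stably expressing the EGFP-705 splicing reporter; GFP fluorescence per well restored by corrected splicing of the IVS2-705 intron in EGFP; series mostly up to about 46 µM; % of control where 0% means no effect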
In short: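 Stable HeLa line with EGFP disrupted by mutant beta-globin intron 2 (705). Overnight attachment, then 2 days of compound at 37C, 5% CO2. Signal: peak GFP intensity summed over objects 5-250 µm.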

[7] = target: Muscarinic acetylcholine receptor M1 (Rattus norvegicus) (UniProt P08482); assay: qHTS Assay for Antagonists of Acetylcholine Muscarinic M1 Receptor: Kinetic Measurement of Intracellular Calcium Response (AID 943);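 note: Fluo-4 calcium signal as peak divided by basal fluorescence over 4 min; series mostly up to about 35 µM; nearly all actives have a fitted effect of over 75% in size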
In short: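 Read-out: peak over basal Fluo-4 fluorescence, kinetic at 1 Hz for 4 min after EC80 carbachol (100 nM final). Rat M1-CHO cells, dye loaded 1 h at 37C, compound added 10 min before agonist.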

[8] = qHTS Assay for Identification of Small Molecule Agonists for Hypoxia Response Element Signaling Pathway (AID 914; active = well fitted activation curve with a large enough effect in the signal ratio, with a control signal flat, not every such curve was filed as active; the % refers to the signal ratio; note: % of control where 0% means no effect); settings: ME-180 (cervical carcinoma) HRE-bla reporter, beta-lactamase ratio, CoCl2, 17 h; activation: stronger effect = higher value
In short: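 Reporter activity (beta-lactamase, CCF4 460nm/530nm ratio) in HRE-bla ME-180 cells is recorded after 17 h compound exposure with EC50 CoCl2 at 37 degrees Celsius. AC50 values come from titration data.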

[9] = qHTS Assay for Identification of Small Molecule Antagonists for Thrombopoietin (TPO) Signaling Pathway (AID 918); settings: TPO-dependent cell signaling reporter, antagonist mode; note: potency is the fitted concentration of half-maximal effect; nearly all actives have a fitted effect of over 60% in size
In short: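 Luminescence read-out: GPIIb-promoter luciferase in Ba/F3 cells carrying human TPO receptor. Compounds added with 26 pM TPO (EC50), 24 hrs, 37 C, 5% CO2; cells deprived of IL-3 overnight beforehand. Inhibition of signal scored.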

[10] = Cell Viability - LYMP2-001 (AID 921);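 note: series mostly up to about 92 µM; cells exposed to compound for 24 h at 37 °C; 0% = DMSO only and full inhibition = tetraoctylammonium bromide control wells; nearly all actives have a fitted effect of over 70% in size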
In short: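 qHTS, 1536-well; lymphoblastoid cells, 24 hr compound, 37 C; ATP by CellTiter-Glo, 30 min RT; luminescence; Hill-fit AC50.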

CCCCCCN(CCCCCC)C(=O)Cc1c(-c2ccc(F)cc2)[nH]c2ccccc12
active: Potency [2] 3.98 µM
inactive: Potency [1] | Potency [3]

O=c1onc2cnc3ccccc3n12
inactive: Potency [2] | Potency [4] | Potency [3]
active: Potency [1] 5.62 µM

Cn1c(=O)[nH]c2ncn(C)c2c1=O
inactive: Potency [1] | Potency [5] | Potency [4] | outcome [6] | Potency [7] | Potency [3]

C/C(=C\c1ccc(C(=O)O)cc1)c1ccc2c(c1)C(C)(C)CCC2(C)C
active: Potency [1] 10 µM
inactive: activation [8] -65.3% | Potency [3]

COc1cc(N)c(Cl)cc1C(=O)OCCN1CCCCC1
inactive: Potency [1] | Potency [4]

CCCn1c(=O)c2[nH]c(C3CCCC3)nc2n(CCC)c1=O
inactive: Potency [1] | Potency [2] | Potency [5] | Potency [4] | outcome [6]

NCCS(=O)O
inactive: Potency [1] | Potency [2] | Potency [4] | Potency [7] | Potency [3]

N[C@H](C(=O)O)c1cc(O)cc(O)c1
inactive: Potency [1] | Potency [2] | Potency [4] | Potency [7] | Potency [3]

NC1(C(=O)O)CC1
inactive: Potency [1] | Potency [5] | activation [8] -20.7% | Potency [4] | outcome [6] | Potency [3]

CC(=O)NCCc1c[nH]c2ccc(O)cc12
inactive: Potency [1] | Potency [5] | Potency [4] | outcome [6] | Potency [7]

CCSC(=N)N
inactive: Potency [1] | Potency [5] | Potency [4] | outcome [6] | Potency [7] | Potency [3]

O=C(O)C1=CCNCC1
inactive: Potency [1] | Potency [5] | Potency [4] | outcome [6] | Potency [7]

CC[N+](CC)(CC)CC(=O)Nc1c(C)cccc1C
inactive: Potency [1] | Potency [4]

CNc1cc(NS(=O)(=O)c2ccc(N)cc2)nc(NC)n1
inactive: Potency [1] | Potency [2] | Potency [4] | Potency [7]

CCN(CC)CCOC(=O)c1cc(Cl)c(N)cc1OC
inactive: Potency [1] | Potency [4]

CC[C@H](NC(=O)c1c(C)c(-c2ccccc2)nc2ccccc12)c1ccccc1
active: Potency [1] 12.6 µM | Potency [2] 25.1 µM
inactive: Potency [4]

[Li+]
inactive: Potency [1] | activation [8] 9.95% | Potency [4]

O=[N+]([O-])c1cccc2cn[nH]c12
inactive: Potency [1] | Potency [2] | Potency [5] | Potency [4] | outcome [6] | Potency [3]

O=C(O)c1cccnc1C(=O)O
inactive: Potency [1] | Potency [2] | Potency [5] | Potency [4] | outcome [6] | Potency [7]

Cc1nc(N=Nc2ccc(C(=O)O)cc2)c(COP(=O)(O)O)c(C=O)c1O
inactive: Potency [1] | Potency [2] | Potency [4] | Potency [7]

NC1(C(=O)O)CCCCC1
inactive: Potency [1] | Potency [2] | Potency [4] | Potency [3]

NCCCNCCCCNCCCN
inactive and 7.94 µM (active): Potency [2]
inactive: Potency [1] | Potency [3]

CCN1C(=O)C=CC1=O
inactive: Potency [1] | activation [8] 23.4% | Potency [7] | Potency [3]
active: Potency [9] 1.58 µM

COc1ccc(CCN(C)CCc2ccc(OC)c(OC)c2)cc1OC
inactive: Potency [1] | Potency [4]

O=C(O)C1=CC(=C(c2ccc(O)c(C(=O)O)c2)c2ccc(O)c(C(=O)O)c2)C=CC1=O
inactive: Potency [1] | Potency [5] | outcome [6] | Potency [7] | Potency [3]

Clc1nccc2c1ccc1ccccc12
inactive: Potency [1] | Potency [4]

NC/C=C\C(=O)O
inactive: Potency [1] | Potency [2] | Potency [5] | Potency [4] | outcome [6] | Potency [7] | Potency [3]

Cc1nc2c(OCc3ccccc3)cccn2c1CC#N
inactive: Potency [1] | Potency [2] | Potency [4] | Potency [3]

CC(=O)C(C)=O
inactive: Potency [1] | Potency [2] | outcome [10]

NC(=O)c1ccccc1
inactive: Potency [1] | Potency [2] | Potency [4] | outcome [10] | Potency [7] | Potency [3]

CSC(=N)N
inactive: Potency [1] | Potency [4] | Potency [7] | Potency [3]
active: Potency [2] 0.631 µM

CN[C@H](CC(=O)O)C(=O)O
inactive: Potency [1] | Potency [2] | Potency [4] | Potency [3]

O=C(O)C1=CCCNC1
inactive: Potency [1] | Potency [5] | Potency [4] | outcome [6] | Potency [7] | Potency [3]

N[C@H](C(=O)O)[C@H](O)C(=O)O
inactive: Potency [1] | Potency [4] | Potency [7]

O=C1Nc2ccc(I)cc2/C1=C/c1cc(Br)c(O)c(Br)c1
inactive: Potency [4] | Potency [7]
active: Potency [1] 8.91 µM

Nc1ccc(-c2nc3ccc(-c4nc5ccc(N)cc5[nH]4)cc3[nH]2)cc1
inactive: Potency [4] | Potency [3]
active: Potency [1] 1.12 µM

CCN(c1nc(N)c(C(=O)N=C(N)N)nc1Cl)C(C)C
inactive: Potency [1] | Potency [3]

O=C1NC(=O)c2cc(Nc3ccccc3)c(Nc3ccccc3)cc21
active: Potency [1] 10 µM
inactive: Potency [3]

CNCCNS(=O)(=O)c1cccc2cnccc12
active: Potency [1] 10 µM
inactive: Potency [4] | Potency [7] | Potency [3]

N=C(N)c1ccccc1
inactive: Potency [1] | Potency [4] | Potency [7]
